PubChem BioAssay (Tox21)
Results filed as inconclusive are left out. The source made the active and inactive calls. Unless noted, the call rests on the fitted dose curve; in most records, active means well fitted curve in the direction sought with a large enough effect in the repeat runs; inconclusive means weak or mixed curves; inactive means no such curve, though single readings can be large; an effect the other way counts as inactive or inconclusive.

Experiments:
[1] = qHTS RealTime-Glo MT Cell Viability Assay in HEK293 cells - 0 hour (AID 1224880); further: top concentration of the series differs between compounds; nearly all actives have a fitted effect of over 45% in size
Outline: (§1)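 Cells were seeded together with NanoLuc luciferase and a prosubstrate that viable cells reduce to a luciferase substrate. After a 5 h incubation at 37 C/5% CO2, compounds were added and luminescence was measured repeatedly during 40 h of treatment.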

[2] = A CellTox Green Cytotoxicity Assay to monitor cytotoxicity in HEK293 cells - 32 hour (AID 1224881); further: nearly all actives have a fitted effect of over 40% in size
Outline: (§2)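 Nonlytic real-time cytotoxicity: HEK293 + CellTox Green reagent plated, 5 h preincubation, pintool compound addition (23 nL in DMSO), 37 C for 40 h, fluorescence measured at successive time points.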

[3] = A CellTox Green Cytotoxicity Assay to monitor cytotoxicity in HepG2 cells - 0 hour (AID 1224882); further: nearly all actives have a fitted effect of over 35% in size
Outline: (§3)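 Read-out is fluorescence of a cyanine dye excluded from live cells that stains DNA of dead HepG2 cells, with signal proportional to cytotoxicity. Plates were read at 0, 8, 16, 24, 32 and 40 h after compound addition.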

[4] = A CellTox Green Cytotoxicity Assay to monitor cytotoxicity in HepG2 cells - 32 hour (AID 1224883); further: nearly all actives have a fitted effect of over 50% in size
Outline: as §3

[5] = A CellTox Green Cytotoxicity Assay to monitor cytotoxicity in HEK293 cells - 8 hour (AID 1224884); further: nearly all actives have a fitted effect of over 35% in size
Outline: as §2

[6] = qHTS RealTime-Glo MT Cell Viability Assay in HepG2 cells - 16 hour (AID 1224885); further: nearly all actives have a fitted effect of over 50% in size
Outline: (§4)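 Real-time, nonlytic viability: 600 HepG2 cells/well mixed with NanoLuc enzyme plus prosubstrate; 5 h settle, compound (DMSO) added by pintool; luminescence monitored over 40 h at 37 C.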

[7] = qHTS RealTime-Glo MT Cell Viability Assay in HEK293 cells - 24 hour (AID 1224886); further: top concentration of the series differs between compounds; nearly all actives have a fitted effect of over 50% in size
Outline: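 Cells + reagent dispensed (600 cells/well, HEK293) → 5 h at 37 C/5% CO2 → 23 nL compound in DMSO pinned → 40 h at 37 C → luminescence read at 0, 8, 16, 24, 32, 40 h.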

[8] = qHTS RealTime-Glo MT Cell Viability Assay in HEK293 cells - 8 hour (AID 1224887); further: top concentration of the series differs between compounds; nearly all actives have a fitted effect of over 50% in size
Outline: as §1

[9] = A CellTox Green Cytotoxicity Assay to monitor cytotoxicity in HEK293 cells - 16 hour (AID 1224888); further: nearly all actives have a fitted effect of over 35% in size
Outline: as §2

[10] = qHTS RealTime-Glo MT Cell Viability Assay in HepG2 cells - 0 hour (AID 1224889); further: nearly all actives have a fitted effect of over 50% in size
Outline: as §4

[11] = A CellTox Green Cytotoxicity Assay to monitor cytotoxicity in HepG2 cells - 8 hour (AID 1224890); further: nearly all actives have a fitted effect of over 45% in size
Outline: as §3

[12] = qHTS assay to identify small molecule antagonists of the estrogen receptor alpha (ER-alpha) signaling pathway using the BG1 cell line in the presence of 0.1 nM 17-beta-estradiol - cell viability counter screen (AID 1259241); further: nearly all actives have a fitted effect of over 40% in size
Outline: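 Cytotoxicity counter-screen: live-cell protease activity measured by fluorescence (30 min reagent step) in the same wells. Cells were VM7Luc4E2 with endogenous ER-alpha and ERE-driven luciferase, treated 22 hr at 37C alongside 0.1 nM 17beta-estradiol final.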

[13] = qHTS assay to identify small molecule antagonists of the androgen receptor (AR) signaling pathway using the MDA cell line in the presence of 0.5 nM R1881 - cell viability counter screen (AID 1259242); further: nearly all actives have a fitted effect of over 45% in size
Outline: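 Counter screen for cytotoxicity run in the same wells as the AR antagonist reporter screen: MDA-kb2 cells were treated 16 hr with test compounds and 0.5 nM R1881, then live-cell protease activity was measured by fluorescence.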

[14] = molecular target: Androgen receptor (Homo sapiens) (UniProt P10275); assay: qHTS assay to identify small molecule antagonists of the androgen receptor (AR) signaling pathway using the MDA cell line in the presence of 0.5 nM R1881 (AID 1259243); further: nearly all actives have a fitted effect of over 50% in size
Outline: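 Luciferase luminescence is the read-out: compounds are tested for suppressing 0.5 nM R1881-driven MMTV reporter activity in MDA-kb2 cells after 16 hr at 37C.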

[15] = molecular target: Estrogen receptor (Homo sapiens) (UniProt P03372); assay: qHTS assay to identify small molecule antagonists of the estrogen receptor alpha (ER-alpha) signaling pathway using the BG1 cell line in the presence of 0.1 nM 17-beta-estradiol (AID 1259244); further: nearly all actives have a fitted effect of over 50% in size
Outline: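 Cells: VM7Luc4E2, endogenous ER-alpha, 4x ERE-luc stable. Pre-culture 5 d, phenol red-free, charcoal-stripped FBS. Plated 24 h, compound + E2 0.1 nM final, 22 h 37C/5% CO2. Readout ONE-Glo luminescence.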

[16] = qHTS assay to identify small molecule phospholipidosis (PLD) inducers (AID 1259344; active means well fitted curve in the direction sought with a large enough effect; an effect the other way counts as inactive or inconclusive)
Outline: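 Phospholipidosis is scored by imaging LipidTOX-stained pits in HepG2 cells exposed to compound for 24 h at 37 C; pit counts and integrated intensities per well and per cell serve as outputs.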

[17] = qHTS assay to identify small molecule HDAC inhibitors (AID 1259364); further: top concentration of the series differs between compounds; nearly all actives have a fitted effect of over 45% in size
Outline: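 Luminescence from a cell-permeant luminogenic class I/II HDAC substrate reports endogenous deacetylase activity in intact HCT-116 cells treated with compounds for 2 h.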

[18] = qHTS assay to identify small molecule HDAC inhibitors - cell viability counter screen (AID 1259365)
Outline: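 CellTiter-Glo luminescence (30 min, room temperature) reported viability after a 2 h compound exposure at 37 C. Cells: wild-type HCT-116, 1,500 per well, seeded the night before.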

[19] = qHTS assay to identify small molecule agonists of the sonic hedgehog signaling (Shh) pathway - cell viability counter screen (AID 1259366); further: nearly all actives have a fitted effect of over 50% in size
Outline: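 Cytotoxicity counter screen: CellTiter-Fluor reagent added after 23 h compound exposure, then 1 h at 37C and fluorescence read. Cells were 3T3 Gli1-Luc, seeded 2,000 per well and dosed 4 h post-plating.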

[20] = qHTS assay to identify small molecule antagonists of the sonic hedgehog signaling (Shh) pathway - cell viability counter screen (AID 1259367); further: nearly all actives have a fitted effect of over 55% in size
Outline: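 Cells: 3T3 Gli1-Luc, 2,000/well, 4 hr pre-incubation. Compounds in DMSO, then conditioned medium. Incubation 24 hr, 37C, 5% CO2. CellTiter-Fluor at 23 hr, 1 hr, fluorescence.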
On the % scale 0 is the no-effect control and ±100 the full control effect.

Estrogen receptor (Homo sapiens), sequence (P03372 whole entry, looked up): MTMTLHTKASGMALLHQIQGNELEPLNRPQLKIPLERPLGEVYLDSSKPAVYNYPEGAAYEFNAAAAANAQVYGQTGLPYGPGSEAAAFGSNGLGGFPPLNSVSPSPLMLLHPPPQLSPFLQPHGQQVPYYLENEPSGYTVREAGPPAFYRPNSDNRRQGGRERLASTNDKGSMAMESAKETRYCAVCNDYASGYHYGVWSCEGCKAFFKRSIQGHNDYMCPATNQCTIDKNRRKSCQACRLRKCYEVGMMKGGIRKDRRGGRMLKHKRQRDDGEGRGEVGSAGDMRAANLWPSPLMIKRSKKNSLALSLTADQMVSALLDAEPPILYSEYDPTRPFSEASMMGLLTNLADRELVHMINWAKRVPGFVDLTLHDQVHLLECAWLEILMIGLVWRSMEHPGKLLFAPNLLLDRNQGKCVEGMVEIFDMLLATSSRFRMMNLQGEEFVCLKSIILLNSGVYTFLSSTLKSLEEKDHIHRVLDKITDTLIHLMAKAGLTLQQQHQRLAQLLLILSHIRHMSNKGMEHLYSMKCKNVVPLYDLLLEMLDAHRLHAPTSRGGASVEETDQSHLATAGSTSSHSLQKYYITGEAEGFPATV
Androgen receptor (Homo sapiens), sequence (P10275 whole entry, looked up): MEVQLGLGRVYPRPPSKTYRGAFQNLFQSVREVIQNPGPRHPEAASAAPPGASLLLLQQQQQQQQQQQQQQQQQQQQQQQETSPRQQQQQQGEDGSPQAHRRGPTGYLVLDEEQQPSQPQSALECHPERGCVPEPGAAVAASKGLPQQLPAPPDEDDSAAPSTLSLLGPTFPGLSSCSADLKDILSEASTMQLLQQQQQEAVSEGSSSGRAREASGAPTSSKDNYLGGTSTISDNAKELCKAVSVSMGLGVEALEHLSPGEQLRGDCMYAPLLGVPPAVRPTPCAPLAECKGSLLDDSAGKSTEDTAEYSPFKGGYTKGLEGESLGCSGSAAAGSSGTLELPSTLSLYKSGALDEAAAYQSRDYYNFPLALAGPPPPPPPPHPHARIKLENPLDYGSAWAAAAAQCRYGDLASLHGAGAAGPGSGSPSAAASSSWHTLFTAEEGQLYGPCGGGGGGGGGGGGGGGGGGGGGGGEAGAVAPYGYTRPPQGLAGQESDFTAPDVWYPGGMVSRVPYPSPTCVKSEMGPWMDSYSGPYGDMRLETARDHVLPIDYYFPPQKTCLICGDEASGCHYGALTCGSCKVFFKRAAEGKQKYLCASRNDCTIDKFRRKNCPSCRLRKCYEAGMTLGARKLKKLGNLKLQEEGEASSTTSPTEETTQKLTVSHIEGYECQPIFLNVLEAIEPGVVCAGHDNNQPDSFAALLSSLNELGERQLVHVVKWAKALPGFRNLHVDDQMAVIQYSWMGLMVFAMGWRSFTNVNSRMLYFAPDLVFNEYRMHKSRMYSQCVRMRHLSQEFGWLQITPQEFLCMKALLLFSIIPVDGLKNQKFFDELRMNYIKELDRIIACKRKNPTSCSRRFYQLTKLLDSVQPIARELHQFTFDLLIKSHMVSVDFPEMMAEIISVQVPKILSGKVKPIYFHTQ

NC(=O)COCCN1CCN(C(c2ccccc2)c2ccc(Cl)cc2)CC1 (stereo unspecified)
inactive: Potency [1] | Potency [2] | Potency [3] | Potency [4] | Potency [5] | Potency [6] | Potency [7] | Potency [8] | Potency [9] | Potency [10] | Potency [11] | outcome [12] | Potency [13] | Potency [14] | outcome [15] | PLD induction [16] -1.34% [at 1.53 µM] | Potency [17] | outcome [18] | Potency [19] | Potency [20]

Nc1cc(=O)[nH]c(N)n1
inactive: Potency [1] | Potency [2] | Potency [3] | Potency [4] | Potency [5] | Potency [6] | Potency [7] | Potency [8] | Potency [9] | Potency [10] | Potency [11] | outcome [12] | Potency [13] | outcome [15] | PLD induction [16] 1.63% [at 7.66 µM] | Potency [17] | outcome [18] | Potency [19] | Potency [20]

NCCCNCCSP(=O)(O)O
inactive: activity change, negative = cytotoxicity [1] -1.72% [at 6.97 µM] | cytotoxicity increase [2] -9.01% [at 6.97 µM] | cytotoxicity [3] 1.75% [at 6.97 µM] | cytotoxicity increase [4] -8.01% [at 6.97 µM] | cytotoxicity increase [5] 3.38% [at 6.97 µM] | activity change, negative = cytotoxic [6] 0.263% [at 6.97 µM] | activity change, negative = cytotoxicity [7] 4.08% [at 6.97 µM] | activity change, negative = cytotoxicity [8] 2.94% [at 6.97 µM] | activity change [9] -4.83% [at 6.97 µM, stronger effect = higher value] | activity change, negative = cytotoxicity [10] -0.885% [at 6.97 µM] | cytotoxicity increase [11] 0.329% [at 6.97 µM] | activity change, negative = cytotoxicity [12] -0.971% [at 8.39 µM] | viability change, negative = cytotoxic [13] 0.214% [at 8.39 µM] | activity change, negative = inhibition [15] 3.05% [at 8.39 µM] | Potency [16] | activity change, negative = inhibition [17] -1.97% [at 8.39 µM] | activity change, negative = cytotoxicity [18] 0.673% [at 8.39 µM] | viability change, negative = cytotoxic [19] -2.35% [at 8.39 µM] | viability change, negative = cytotoxic [20] 5.98% [at 8.39 µM]

CCCc1cc(C(N)=S)ccn1
inactive: Potency [1] | Potency [2] | Potency [3] | Potency [4] | Potency [5] | Potency [6] | Potency [7] | Potency [8] | Potency [9] | Potency [10] | Potency [11] | outcome [12] | Potency [13] | outcome [15] | Potency [17] | outcome [18] | Potency [19] | Potency [20]

CC(=O)CC(C)(C)C1CCCCC1
inactive: Potency [1] | Potency [2] | Potency [3] | Potency [4] | Potency [5] | Potency [6] | Potency [7] | Potency [8] | Potency [9] | Potency [10] | Potency [11] | outcome [12] | Potency [13] | outcome [15] | Potency [17] | outcome [18] | Potency [19] | Potency [20]

OC[C@]1(O)OC[C@@H](O)[C@H](O)[C@@H]1O
inactive: Potency [1] | Potency [2] | Potency [3] | Potency [4] | Potency [5] | Potency [6] | Potency [7] | Potency [8] | Potency [9] | Potency [10] | Potency [11] | outcome [12] | Potency [13] | Potency [17] | outcome [18] | Potency [19] | Potency [20]
